# Source: PubChem (National Center for Advancing Translational Sciences (NCATS))
# Many of the other results were omitted from the sample, so hits are more common in it than they were.
# VACV mCherry inh: qHTS for Stage-Specific Inhibitors of Vaccinia Orthopoxvirus: mCherry Reporter Primary qHTS; Vaccinia virus mCherry reporter infection, fluorescence; Potency, µM (doses to about 36.5 µM), for the others: at the top dose activity change, negative = inhibition, most hits filed as inhibitors; actives 0.63% (n = 310,000); calls by dose curve; tested in A549 cells; note: potency is the fitted concentration of half-maximal effect; % is set by controls: 0 for no effect and ±100 for the full control effect; nearly all actives have a fitted effect of over 35% in size
# CHX counter: Cycloheximide Counterscreen for Small Molecule Inhibitors of Shiga Toxin | cell reporter, cycloheximide protein synthesis inhibition counterscreen | max response, % | actives 12% (n = 300,000); in the data active = max response mostly above about 13%, no sharp cut-off; inactive = mostly below about 14%; note: read at 38.3 µM for the half of the compounds with a filed dose; 0% is about no effect
# LASV entry inh: qHTS for Inhibitors of binding or entry into cells for Lassa Virus; Lassa virus pseudotype entry inhibition, cell reporter; Potency, µM (highest dose often 37.9 µM), for inactives: at the highest dose activity change, negative = inhibition, usual class: inhibitors; actives 1.2% (n = 300,000); calls by dose curve; tested in HEK293 cells; note: potency is the fitted concentration of half-maximal effect; % is set by controls: 0 for no effect and ±100 for the full control effect; nearly all actives have a fitted effect of over 50% in size
# MARV entry inh: qHTS for inhibitors of binding or entry into cells for Marburg Virus | Marburg virus pseudotyped entry inhibition, cell reporter | Potency, µM (doses to about 37.8 µM), inactives show at the highest dose activity change, negative = inhibition, actives largely listed as inhibitors | actives 1.8% (n = 300,000) | AID 540276, 2011; calls by dose curve; tested in HEK293 cells; note: potency is the fitted concentration of half-maximal effect; % is set by controls: 0 for no effect and ±100 for the full control effect
# Vaccinia Venus: qHTS for Stage-Specific Inhibitors of Vaccinia Orthopoxvirus: Venus Reporter Primary qHTS. Vaccinia virus Venus reporter expression, fluorescence. actives 0.46% (n = 330,000). Potency, µM (series often up to 36.5 µM), for the others: top-dose activity change, negative = inhibition, hits mostly inhibitors; calls by dose curve; tested in A549 cells; note: potency is the fitted concentration of half-maximal effect; % is set by controls: 0 for no effect and ±100 for the full control effect; nearly all actives have a fitted effect of over 30% in size
# Shiga toxin inh: A qHTS for Small Molecule Inhibitors of Shiga Toxin | Vero cells, Shiga toxin protein synthesis inhibition reporter | inhibition, % at 38.7 µM | actives 9.2% (n = 290,000); in the data active = inhibition mostly above about 28%, no sharp cut-off; inactive = mostly below about 43%; note: 0% is about no effect
# An asterisk follows results filed as active; i = inactive; ? = inconclusive; . = no result given; + = active, no number; [ ] = another dose, or the depositor's remark.
SMILES,VACV mCherry inh,CHX counter,LASV entry inh,MARV entry inh,Vaccinia Venus,Shiga toxin inh
COc1ccccc1C(=O)Nc1nnc(SCc2cc(=O)c3ccccc3[nH]2)s1,-23%,.,-29%[46.1 µM],.,-17%,.
COc1ccc2c(c1OC)C(=O)OC2Nc1nc(-c2cc3cc(Br)ccc3oc2=O)cs1 (stereo not given),?,37*,-12%,22%[46.1 µM],?,80*
C/C(Cn1cnc([N+](=O)[O-])n1)=N\NC(=O)c1cccc(F)c1,.,25*,26%,-10%,.,96*
OCCN1CCN(CC(O)COc2ccc(-c3ccccc3)cc2)CC1 (stereo not given),-12%,32*,?,-22%[46.1 µM],-6%,74*
O=S1(=O)N=C(N(CCO)/N=C/C=C/c2ccccc2)c2ccccc21,?,-3,-13%,?,?,-5
Cc1ccc(NCc2nc3ccccc3n2C)c(C)c1,-7%,23*,?,2.5µM*,-17%,45*
S=C(Nc1ccc(Cl)cc1)N1CCCCC1,-16%,13*,17%,-4%,-12%,28
COc1ccccc1C(=O)Nc1ccc2c(c1)nc(CCNC(=O)c1ccccc1)n2C,?,22,?,?,?,21
CC(C)CN1CCC(=O)N([C@H](CSc2ccc(Br)cc2)c2ccccc2)CC1,-14%,-2,.,.,-12%,27
CC(=O)N1CCC(=NNc2nc3ccccc3s2)CC1,.,45*,.,.,.,91*
CCc1ccc(N(C(=O)c2csnn2)C(C(=O)NC2CCCC2)c2cccnc2)cc1 (stereo not given),-5%,-5,?,?,-15%,-4
O=C(Nc1ccc2nn(-c3ccc(F)cc3)nc2c1)c1cccc2c(Cl)cccc12,-27%,.,15%[46.1 µM],0%[46.1 µM],-26%,.
Cc1ccc2cc(CN(Cc3nnnn3C3CCCC3)C3CCCCC3)c(=O)[nH]c2c1C,?,36*,18%,-25%,0%,70*
CCOc1ccc(N(CC(=O)Nc2cc(C)cc(C)c2)S(C)(=O)=O)cc1,.,59*,.,.,.,75*
O=C(/C=C/c1ccc(-c2cccc([N+](=O)[O-])c2)o1)N1CCOCC1,-10%,31*,1%,?,0%,146*
COc1ccc(/C=N/NC(=O)c2cccnc2)cc1O,i,19*,-4%,?,-17%,.
O=[N+]([O-])c1ccc(NN=Cc2cccc(O)c2)nc1,?,.,-23%[46.1 µM],?,-9%,.
CC(=O)c1ccc(CCCCCCCCCC(=O)O)s1,-26%,-3,3%,?,-17%,-11
Cc1ccc(Nc2c(-c3ccc(N4CCOCC4)cc3)nc3ccc(C)cn23)cc1,-3%,.,26%[46.1 µM],-1%[46.1 µM],-7%,.
O=C(c1ccco1)N1CCN(C(=O)c2cc(-c3ccccc3)nc3ccccc23)CC1,-9%,19*,?,?,-6%,13
CN(C)CCNC(=O)CN1C(=O)CCn2nc(-c3cn(C)c4ccccc34)cc21,-16%,.,25%[46.1 µM],.,5%,.
Cc1ccc(NC(=O)Nc2nc3c(s2)CCCCCC3)cc1C,-14%,.,3%[46.1 µM],.,-7%,.
Cc1ccc(/C(N)=N/OC(=O)CCC2CCCC2)cc1,-9%,-3,7%,2%[46.1 µM],-15%,3
O=C(CCCOc1ccccc1)Nc1ccccc1C(F)(F)F,-1%,15,10%,?,-2%,-7
CCCCNC(=O)c1cnc2sc(N3CCCCCC3)nn2c1=O,i,.,1%[46.1 µM],.,-12%,.
SMILES,VACV mCherry inh,CHX counter,LASV entry inh,MARV entry inh,Vaccinia Venus,Shiga toxin inh
c1cncc(-c2nnc(-c3cccs3)o2)c1,-2%,20*,26%,19%[46.1 µM],0%,58
CCC(=O)N1CCc2cc(Br)cc(S(=O)(=O)N3CCN(c4cc(C)ccc4C)CC3)c21,7%,.,?,12%[46.1 µM],4%,.
COC(=O)c1cnn2c(C)c(Cc3c(C)cc(C)cc3C)c(C)nc12,15%,.,21%[46.1 µM],.,-7%,.
Cn1c(N)c(C(=O)Nc2ccc3ccccc3c2)sc1=S,.,43*,?,?,.,57*
CCOC(=O)CNc1c(-c2ccc(O)cc2)nc2ccc(Cl)cn12,.,23*,-23%,11%,.,56
O=C(CNC(=O)c1n[nH]c2ccccc12)Nc1ccc(F)c(F)c1F,i,.,6%,-16%,-4%,.
O=[N+]([O-])c1cccnc1NCCc1ccccc1,-14%,37*,?,?,-18%,67*
COC(=O)c1ccc2nc(-c3ccc4c(c3)OCO4)cn2c1,-1%,40*,2µM*,?,-4%,69*
Cc1cc(C)cc(Nc2ncnc3nc[nH]c23)c1,?,17,?,?,-6%,41*
Cc1ccc(C(=O)NCCc2csc(-c3cccnc3)n2)cc1,-16%,20*,.,.,-6%,67*
C/C(N)=C(/C#N)C(=O)COC(=O)c1ccccc1O,-15%,24*,?,-14%,-12%,+
CCCCCC(=O)Nc1nc(C)c(-c2csc(Nc3ccc(Cl)cc3)n2)s1,?,1,.,.,?,7
Cc1ccc(OCC(=O)N/N=C\c2ccc(-c3cccc(C(=O)O)c3)o2)c(C)c1,i,74*,1%,1%,-1%,177*
O=C(NCCc1ccccc1)c1ccc2c(c1)N(Cc1ccc(F)cc1)C(=O)CS2,-3%,.,-22%[46.1 µM],.,-17%,.
CC1(C)CN=C(Nc2nc3ccccc3s2)S1,.,38*,-7%,?,?,77*
Cc1c(Cl)ccc2c(C(N)=O)cc(-c3ccccn3)nc12,-4%,-4,9%,?,12%,-13
CCSc1nnc(-c2c[nH]c3ccccc23)o1,-9%,44*,-9%[46.1 µM],?,-17%,88*
COC(=O)c1ccc(/C=C/c2ccc3cccc(OC)c3n2)cc1,i,-3,-1%,-29%,-9%,-9
CCCS(=O)(=O)NCc1cn2cccc(C)c2n1,-11%,1,17%,22%,-4%,-8
C(=N\Nc1nc(-c2ccccn2)nc2ccccc12)/c1ccccc1,.,7,.,.,.,7
O=[N+]([O-])c1ccc2c(c1)C=C/C2=C\c1ccccc1,17%,.,.,.,-7%,.
Cc1cc(C)cc(C(=O)NCCCc2ccccc2)c1,i,21,-4%[46.1 µM],-19%[46.1 µM],-6%,11
NC(CCc1ccccc1)c1csc(NC(=O)Nc2ccccc2Oc2ccccc2)n1 (stereo not given),?,.,.,.,11µM*,.
O=C(NCCc1ccccc1)c1cc(-c2ccco2)on1,.,45*,-3%,-1%,.,104*
COc1cccc(NC(=O)Nc2ccc3c(c2)CCC3)c1,.,39*,.,.,.,75*
COc1ccc(NC(=S)N(CCc2c(C)[nH]c3ccccc23)Cc2ccco2)cc1,-3%,-4,?,13µM*,-14%,-14
O=C(/C=C/c1ccccc1)NCCSCc1ccccc1,-8%,31,4%,11%,-9%,44*
CCc1ccc(OCC(=O)Nc2ccc(-c3nc4ccccc4o3)c(O)c2)cc1,.,9,-25%,?,-16%,40
